For six compounds, outcome and AC50 results are on record in PubChem BioAssay (EPA / NIEHS).

Read-out in assay [1]: Interleukin-6 (IL6), IL6 (gene 3569)
Nature of the assay: BSK_CASM3C_IL6: BioMAP Diversity Plus: CASM3C Assay for Interleukin-6 (IL6) Biomarker Activity for (AID 2283040). As to conditions: primary human coronary artery smooth muscle cells; actives raise or lower the signal.

Read-out in assay [2]: Tissue plasminogen activator (tPA), PLAT (gene 5327)
Nature of the assay: BSK_BE3C_tPA: BioMAP Diversity Plus: BE3C Assay for Tissue plasminogen activator (tPA) Biomarker Activity (AID 2283041).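 Further: tPA level quantified by ELISA one day after compound addition.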 To be noted: primary human bronchial epithelial cells; actives raise or lower the signal. An outline of the steps: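 Using human lung primary bronchial epithelial cells, tPA was measured by ELISA 24 h after dosing; data fitted relative to DMSO.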

Read-out in assay [3]: Interleukin-8 (IL8), CXCL8 (gene 3576)
Nature of the assay: BSK_CASM3C_IL8: BioMAP Diversity Plus: CASM3C Assay for Interleukin-8 (IL8) Biomarker Activity (AID 2283042).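 Further: IL-8 protein level quantified by ELISA.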 To be noted: primary human coronary artery smooth muscle cells; actives raise or lower the signal.

Read-out in assay [4]: Human Leukocyte Antigen - DR isotype (HLADR), HLA-DRA (gene 3122)
Nature of the assay: BSK_CASM3C_HLADR: BioMAP Diversity Plus: CASM3C Assay for Human Leukocyte Antigen - DR isotype (HLADR) Biomarker Activity (AID 2283043).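 Further: cell-surface HLA-DR protein level quantified by ELISA.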 As to conditions: primary human coronary artery smooth muscle cells; actives raise or lower the signal.

Read-out in assay [5]: Macrophage colony-stimulating factor (MCSF), CSF1 (gene 1435)
Kind of assay: BSK_CASM3C_MCSF: BioMAP Diversity Plus: CASM3C Assay for Macrophage colony-stimulating factor (MCSF) Biomarker Activity (AID 2283044).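 Further: M-CSF protein amount quantified by ELISA after 24 h exposure.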 To be noted: primary human coronary artery smooth muscle cells; actives raise or lower the signal.

Read-out in assay [6]: Low-density lipoprotein receptor (LDLR), LDLR (gene 3949)
Kind of assay: BSK_CASM3C_LDLR: BioMAP Diversity Plus: CASM3C Assay for Low-density lipoprotein receptor (LDLR) Biomarker Activity (AID 2283045).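 Further: LDLR protein level on the cell surface quantified by ELISA.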 To be noted: primary human coronary artery smooth muscle cells; actives raise or lower the signal.

Read-out in assay [7]: Monocyte Chemoattractant Protein-1 (MCP1), CCL2 (gene 6347)
Nature of the assay: BSK_CASM3C_MCP1: BioMAP Diversity Plus: CASM3C Assay for Monocyte Chemoattractant Protein-1 (MCP1) Biomarker Activity (AID 2283046).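 Further: MCP-1 level quantified by ELISA 24 h after dosing.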 As to conditions: primary human coronary artery smooth muscle cells; actives raise or lower the signal.

Assay [8] is described as follows: BSK_CASM3C_Proliferation: Cell Proliferation Assessment in the BioMAP Diversity Plus: CASM3C Assay (AID 2283047).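 Further: sulforhodamine B total protein stain as relative cell number at 560 nm; sub-confluent cells exposed 48 h before staining; fitted both ways against DMSO so gain or loss of cell number.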 To be noted: primary human coronary artery smooth muscle cells.
Read-out in assay [9]: Monokine induced gamma interferon (MIG), CXCL9 (gene 4283)
Nature of the assay: BSK_CASM3C_MIG: BioMAP Diversity Plus: CASM3C Assay for Monokine induced gamma interferon (MIG) Biomarker Activity (AID 2283048).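 Further: MIG protein level measured by ELISA.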 To be noted: primary human coronary artery smooth muscle cells; actives raise or lower the signal.

Read-out in assay [10]: serum amyloid A (SAA), SAA1 (gene 6288)
Kind of assay: BSK_CASM3C_SAA: BioMAP Diversity Plus: CASM3C Assay for serum amyloid A (SAA) Biomarker Activity (AID 2283049).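 Further: SAA protein level quantified by ELISA.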 As to conditions: primary human coronary artery smooth muscle cells; actives raise or lower the signal.

Assay [11] can be described thus: BSK_CASM3C_SRB: Viability Assessment in the BioMAP Diversity Plus: CASM3C Assay (AID 2283050).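 Further: total protein by SRB staining as cytotoxicity measure in parallel cultures; cells exposed to compound for 24 h.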 To be noted: primary human coronary artery smooth muscle cells.
Read-out in assay [12]: Thrombomodulin, THBD (gene 7056)
Kind of assay: BSK_CASM3C_Thrombomodulin: BioMAP Diversity Plus: CASM3C Assay for Thrombomodulin Biomarker Activity (AID 2283051).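 Further: thrombomodulin protein level measured by ELISA 24 h after dosing.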 To be noted: primary human coronary artery smooth muscle cells; actives raise or lower the signal.

Read-out in assay [13]: Tissue Factor, F3 (gene 2152)
Kind of assay: BSK_CASM3C_TissueFactor: BioMAP Diversity Plus: CASM3C Assay for Tissue Factor Biomarker Activity (AID 2283052).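 Further: cell surface tissue factor protein level read by ELISA.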 As to conditions: primary human coronary artery smooth muscle cells; actives raise or lower the signal.

Read-out in assay [14]: Interferon-gamma inducible Protein 10 (IP10), CXCL10 (gene 3627)
Nature of the assay: BSK_hDFCGF_IP10: BioMAP Diversity Plus: hDFCGF Assay for Interferon-gamma inducible Protein 10 (IP10) Biomarker Activity (AID 2283053). As to conditions: primary human foreskin fibroblasts; actives raise or lower the signal. An outline of the steps: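 Chemical-treated human skin fibroblasts (primary) were sampled at 24 h for IP-10 by ELISA. Both increases and decreases relative to DMSO were scored.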

Read-out in assay [15]: Urokinase-type plasminogen activator receptor (uPAR), PLAUR (gene 5329)
Kind of assay: BSK_CASM3C_uPAR: BioMAP Diversity Plus: CASM3C Assay for Urokinase-type plasminogen activator receptor (uPAR) Biomarker Activity (AID 2283054).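 Further: cell-surface uPAR protein level quantified by ELISA.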 To be noted: primary human coronary artery smooth muscle cells; actives raise or lower the signal.

Read-out in assay [16]: Vascular cell adhesion molecule 1 (VCAM1), VCAM1 (gene 7412)
Kind of assay: BSK_CASM3C_VCAM1: BioMAP Diversity Plus: CASM3C Assay for Vascular cell adhesion molecule 1 (VCAM1) Biomarker Activity (AID 2283055).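 Further: VCAM-1 protein level quantified by ELISA on the cells.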 As to conditions: primary human coronary artery smooth muscle cells; actives raise or lower the signal.

Read-out in assay [17]: Collagen III, COL3A1 (gene 1281)
Kind of assay: BSK_hDFCGF_CollagenIII: BioMAP Diversity Plus: hDFCGF Assay for Collagen III Biomarker Activity (AID 2283056). As to conditions: primary human foreskin fibroblasts; actives raise or lower the signal. An outline of the steps: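 Cells: human foreskin fibroblasts, primary. Dosing followed by 24 h incubation, then ELISA for collagen III. Both increases and decreases scored relative to DMSO.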

Read-out in assay [18]: Epidermal growth factor receptor (EGFR), EGFR (gene 1956)
Nature of the assay: BSK_hDFCGF_EGFR: BioMAP Diversity Plus: hDFCGF Assay for Epidermal growth factor receptor (EGFR) Biomarker Activity (AID 2283057). As to conditions: primary human foreskin fibroblasts; actives raise or lower the signal. In short, it runs like this:
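Cell-based multiplexed assay in primary human foreskin fibroblasts. EGFR is read by ELISA 24 h after treatment and compared with DMSO controls.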

Read-out in assay [19]: Interleukin-8 (IL8), CXCL8 (gene 3576)
Nature of the assay: BSK_hDFCGF_IL8: BioMAP Diversity Plus: hDFCGF Assay for Interleukin-8 (IL8) Biomarker Activity (AID 2283058). As to conditions: primary human foreskin fibroblasts; actives raise or lower the signal. An outline of the steps:
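IL-8 levels from compound-treated primary human fibroblasts were read by ELISA at 24 h, with DMSO serving as baseline for bidirectional fitting.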

Assay [20] in a line: BSK_hDFCGF_Proliferation: Cell Proliferation Assessment in the BioMAP Diversity Plus: hDFCGF Assay (AID 2283059).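 Further: curves fitted for both rise and fall of signal versus DMSO baseline.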 As to conditions: primary human foreskin fibroblasts. In short, it runs like this:
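Total protein read at 560 nm after 0.1% SRB staining of TCA-fixed human skin fibroblasts, […]. Activity is fitted in both directions relative to DMSO as baseline.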

Where “and” joins values, the source holds several entries; their conditions need not be identical. Equal values may be shown once. Calls of active or inactive are those of the source. How the source made its calls: active means hit-call score of the fitted dose curve at least 0.9, where 1 is the maximum; inactive means score below 0.9.

Consider `OCCCC(F)(F)C(F)(F)C(F)(F)F`, for which the result in assay [1], in assay [2], in assay [3], in [4], in assay [5] and in assay [6] was inactive. Also, the result in [7], in [8], in assay [9], in assay [10], in assay [11] and in assay [12] was inactive. Besides, the outcome in assay [13], in assay [14], in assay [15], in assay [16], in assay [17] and in [18] was inactive. Also, the result in assay [19] and in assay [20] was inactive.
For the compound `FC(F)(Br)C(F)(F)C(F)(F)C(F)(F)C(F)(F)C(F)(F)Br`, the outcome in assay [1], in assay [2], in assay [3], in assay [4], in assay [5] and in [6] was inactive. Moreover, the result in [7], in [8], in assay [9], in assay [10], in [11] and in assay [12] was inactive. Moreover, the result in [13], in assay [14], in assay [15], in [16], in [17] and in assay [18] was inactive. Further, the outcome in assay [19] and in assay [20] was inactive.
Regarding `C=CC/C=C/C/C=C/C/C=C/C`, the outcome in assay [1], in assay [2], in assay [3], in [4], in assay [5] and in [6] was inactive. The result in assay [7], in [9], in assay [10], in assay [11], in assay [12] and in assay [13] was inactive. Further, the outcome in assay [14], in assay [15], in assay [16], in assay [17], in assay [18] and in assay [19] was inactive. In assay [20], the outcome was inactive. Besides, in assay [8], the AC50 was 108 nM (active).
Consider `FC(F)(F)C(F)(F)C(F)(F)C(F)(F)C(F)(F)C(F)(F)CC1CO1` (stereo not given), for which the outcome in [1], in assay [2], in assay [3], in assay [4], in assay [5] and in assay [6] was inactive. In addition, the result in assay [7], in assay [8], in assay [9], in assay [10], in assay [11] and in assay [12] was inactive. The outcome in assay [13], in assay [14], in [15], in assay [16], in [17] and in [18] was inactive. The outcome in assay [19] and in assay [20] was inactive.
With `OCC(F)(F)C(F)(F)C(F)(F)C(F)(F)C(F)(F)C(F)(F)F`, the result in assay [1], in assay [2], in [3], in [4], in assay [5] and in [6] was inactive. For the same compound, the result in [7], in assay [9], in assay [10], in [11], in assay [12] and in assay [13] was inactive. Moreover, the outcome in assay [15], in [16], in assay [18] and in [19] was inactive. Besides, the AC50 was 46.6 µM (active) and 54.9 µM (active) in assay [8]; 55.1 µM (active) and 41.2 µM (active) in assay [14]; 30 µM (active) and 49.7 µM (active) in assay [17]; 56.1 µM (active) and 54.4 µM (active) in assay [20].
With `O=C(O)C(F)(F)C(F)(F)C(F)(F)C(F)(F)C(F)(F)C(F)(F)C(F)(F)C(F)(F)C(F)(F)C(F)F`, the outcome in assay [1], in assay [2], in assay [3], in [4], in assay [5] and in assay [6] was inactive. The result in assay [7], in assay [8], in [9], in assay [10], in [11] and in [12] was inactive. Also, the result in assay [13], in assay [15], in [16], in [18] and in assay [19] was inactive. For the same compound, the AC50 is 18.3 µM (active) and 12.8 µM (active) in assay [14]; 3.34 µM (active) and 8.08 µM (active) in [17]; 15.8 µM (active) and 18.9 µM (active) in assay [20].

The AC50 is the concentration giving half of the maximal activity seen.
